The results in this text go back to PubChem BioAssay (EPA / NIEHS).

Holding throughout (conditions): primary human HUVEC with PBMC; actives raise or lower the signal
Read-out in assay [1]: Monocyte Chemoattractant Protein-1 (MCP1), CCL2 (gene 6347)
Put plainly: BSK_LPS_MCP1: BioMAP Diversity Plus: LPS Assay for Monocyte Chemoattractant Protein-1 (MCP1) Biomarker Activity (AID 2283081).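 For AC50: co-culture stimulated with LPS; secreted MCP-1 protein quantified by ELISA in culture supernatant.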 Summed up: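 HUVEC plus PBMC co-culture (human primary cells, LPS system) exposed to test chemical for 24 h; MCP-1 measured by ELISA. Bidirectional curve fitting against DMSO baseline; parallel SRB total-protein staining flags overt cytotoxicity.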

Assay [2] is described as follows: BSK_LPS_PGE2: BioMAP Diversity Plus: LPS Assay for Prostaglandin E2 (PGE2) Biomarker Activity (AID 2283082).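 For AC50: secreted prostaglandin E2 measured by ELISA in LPS-stimulated co-culture.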 Summed up:
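PGE2 release measured by ELISA in an LPS-activated co-culture of human umbilical vein endothelial cells and peripheral blood mononuclear cells, read at 24 h post-dosing. DMSO served as baseline for bidirectional curve fitting.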

Read-out in assay [3]: Macrophage colony-stimulating factor (MCSF), CSF1 (gene 1435)
Put plainly: BSK_LPS_MCSF: BioMAP Diversity Plus: LPS Assay for Macrophage colony-stimulating factor (MCSF) Biomarker Activity (AID 2283083). Summed up:
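Human umbilical vein endothelial cells co-cultured with peripheral blood mononuclear cells were exposed to compound for 24 h. M-CSF levels were measured by ELISA, and bidirectional curve fitting used DMSO as the negative control and baseline.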

Read-out in assay [4]: Tissue Factor, F3 (gene 2152)
Put plainly: BSK_LPS_TissueFactor: BioMAP Diversity Plus: LPS Assay for Tissue Factor Biomarker Activity (AID 2283084). Summed up: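 Human umbilical vein endothelial cells co-cultured with peripheral blood mononuclear cells were dosed and stimulated with LPS. Cell-surface CD142 was quantified by ELISA at 24 h. Activity was fitted bidirectionally against DMSO baseline.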

Read-out in assay [5]: Tumor necrosis factor (Homo sapiens) (UniProt P01375)
Put plainly: BSK_LPS_TNFa: BioMAP Diversity Plus: LPS Assay for Tumour Necrosis Factor alpha (TNFa) Biomarker Activity (AID 2283085).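 For AC50: TNFa protein level quantified by ELISA in the co-culture.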 The method, boiled down: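 TNFa was quantified by ELISA in LPS-activated co-cultures of human endothelial cells and PBMC, 24 h post-dosing. Both increases and decreases versus DMSO were fitted.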

Read-out in assay [6]: Vascular cell adhesion molecule 1 (VCAM1), VCAM1 (gene 7412)
Put plainly: BSK_LPS_VCAM1: BioMAP Diversity Plus: LPS Assay for Vascular cell adhesion molecule 1 (VCAM1) Biomarker Activity (AID 2283086). The method, boiled down: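 VCAM-1 quantified by ELISA in an LPS-activated co-culture of human endothelial cells and peripheral blood mononuclear cells, read 24 h post-treatment. Fitted in both directions versus DMSO; parallel SRB staining flags overt cytotoxicity.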

Read-out in the next assay: CD38, CD38 (gene 952)
Put plainly: BSK_SAg_CD38: BioMAP Diversity Plus: SAg Assay for CD38 Biomarker Activity (AID 2283087). Summed up:
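CD38 quantified by ELISA (fluorescence) in a superantigen-activated endothelial cell–PBMC co-culture at 24 h post-dose. Activity fitted in both directions relative to DMSO; parallel SRB and Alamar Blue cytotoxicity read-outs.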

Read-out in the next assay: CD40, CD40 (gene 958)
Nature of the assay: BSK_SAg_CD40: BioMAP Diversity Plus: SAg Assay for CD40 Biomarker Activity (AID 2283088). The method, boiled down: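 Human umbilical vein endothelial cells co-cultured with PBMC; CD40 levels measured by ELISA with fluorescence read-out 24 h after chemical dosing. Gain or loss of signal fitted bidirectionally against DMSO baseline.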

Read-out in assay [7]: Monocyte Chemoattractant Protein-1 (MCP1), CCL2 (gene 6347)
Put plainly: BSK_SAg_MCP1: BioMAP Diversity Plus: SAg Assay for Monocyte Chemoattractant Protein-1 (MCP1) Biomarker Activity (AID 2283090). The method, boiled down:
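Values derive from bidirectional fitting of ELISA-measured MCP1 against DMSO controls. Readings were taken 24 h after dosing human vascular endothelial cells co-cultured with peripheral blood mononuclear cells under superantigen stimulation.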

Read-out in a further assay: CD69, CD69 (gene 969)
Nature of the assay: BSK_SAg_CD69: BioMAP Diversity Plus: SAg Assay for CD69 Biomarker Activity (AID 2283089).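 Note: cell surface CD69 protein quantified by ELISA with fluorescence detection.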 The method, boiled down:
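Primary human vascular co-culture (umbilical vein endothelium with peripheral blood mononuclear cells) exposed to test chemical for 24 h. CD69 levels quantified by fluorescence ELISA; DMSO served as negative control for bidirectional fitting.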

Activity calls are given as the source filed them. Rule for the calls: active = hit-call score of the fitted dose curve at least 0.9, where 1 is the maximum; inactive = score below 0.9.

Chain of Tumor necrosis factor (Homo sapiens) (P01375 whole entry, looked up): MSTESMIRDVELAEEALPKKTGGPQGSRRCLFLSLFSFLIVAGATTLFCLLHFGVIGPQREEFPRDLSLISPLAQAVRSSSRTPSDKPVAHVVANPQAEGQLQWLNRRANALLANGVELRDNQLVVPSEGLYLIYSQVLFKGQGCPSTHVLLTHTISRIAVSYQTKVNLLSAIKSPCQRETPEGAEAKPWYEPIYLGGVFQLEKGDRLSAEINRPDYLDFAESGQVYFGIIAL

For the compound `CC(=O)OCCOCCOCCOC(C)=O`, the result in assay [1], in [2], in assay [3], in [4], in assay [5] and in assay [6] was inactive. Moreover, the outcome with CD38, CD38 (gene 952) is “inactive”; with CD40, CD40 (gene 958), “inactive”; in [7], “inactive”.

As for `COc1ccc(S(=O)(=O)N2C(=O)[C@@](c3ccccc3OC)(N3C[C@H](O)C[C@H]3C(=O)N(C)C)c3cc(Cl)ccc32)c(OC)c1`, the outcome in assay [1] was “inactive”; in assay [2], “inactive”; in [4], “inactive”; with CD38, CD38 (gene 952) it was “inactive”; in [7] it was “inactive”. In addition, the AC50 (commonly the concentration at which the activity in the assay is half-maximal) is 32 µM (active) in [3]; 16.6 µM (active) in assay [5]; 27 µM (active) in assay [6]; 20 µM (active) with CD40, CD40 (gene 958).

Take `Cc1ccc(C)c(O)c1C`: the outcome is “inactive” in [1]; “inactive” in assay [3]; “inactive” in assay [4]; “inactive” in assay [5]; “inactive” in assay [6]; “inactive” with CD38, CD38 (gene 952). In addition, the outcome was “inactive” with CD40, CD40 (gene 958) and “inactive” in assay [7]. Also, the AC50 in [2] is 0.795 µM (active).

In the case of `CC(CO)OC(C)CO` (configuration not stated) (tested in a mixture with another compound), the result in assay [1], in [2], in [3], in assay [4], in assay [5] and in assay [6] was inactive. Also, the outcome with CD38, CD38 (gene 952) was “inactive”; with CD40, CD40 (gene 958) it was “inactive”; in [7] it was “inactive”.

`C[C@]12C=CC(=O)C=C1CC[C@@H]1[C@@H]2C(=O)C[C@@]2(C)[C@H]1CC[C@]2(O)C(=O)CO`: the outcome in assay [1], in [2], in assay [3], in assay [4], in assay [5] and in [6] was inactive. Moreover, the outcome in the assay with CD38, CD38 (gene 952) is “inactive”; with CD40, CD40 (gene 958), “inactive”; in assay [7], “inactive”.

On to `Cc1ccc(C)c(C)c1`, for which the result in assay [1], in assay [2], in assay [3], in assay [4], in assay [5] and in assay [6] was inactive. Moreover, the outcome was “inactive” with CD38, CD38 (gene 952); “inactive” with CD40, CD40 (gene 958); “inactive” in assay [7].

Regarding `Cc1ccc(C(C)C)c(O)c1`, the outcome in assay [1] was “inactive”; in [3], “inactive”; in assay [4] it was “inactive”; in assay [5], “inactive”; in assay [6], “inactive”; with CD38, CD38 (gene 952), “inactive”. The outcome is “inactive” with CD40, CD40 (gene 958) and “inactive” in assay [7]. Besides, the half-maximal activity concentration (AC50) in [2] was 8.88 µM (active).

On to `CCCCN(CCCC)CCCC`, for which the result in assay [1], in assay [2], in [3], in assay [4], in [5] and in [6] was inactive. Further, the outcome with CD38, CD38 (gene 952) is “inactive”; with CD40, CD40 (gene 958), “inactive”; in [7], “inactive”.

For the compound `OC[C@@H](O)[C@@H](O)[C@H](O)[C@H](O)CO`, the result in assay [1], in assay [2], in assay [3], in [4], in assay [5] and in assay [6] was inactive. Further, the outcome is “inactive” with CD38, CD38 (gene 952); “inactive” in the assay with CD40, CD40 (gene 958); “inactive” in assay [7].

Turning to `CN1CCN(Cc2cc(-c3ccc4[nH]c(=O)oc4c3)co2)[C@@H](c2ccc(F)cc2)C1`, the AC50 in assay [1] is 22.5 µM (active); with CD38, CD38 (gene 952), 31.5 µM (active); with CD40, CD40 (gene 958), 26.8 µM (active); with CD69, CD69 (gene 969), 17.6 µM (active); in [7] it was 11.5 µM (active). In addition, the result in assay [2], in assay [3], in assay [4] and in assay [5] was inactive.

As to `Nc1nc(N)c2nc(CNc3ccc(C(=O)N[C@@H](CCC(=O)O)C(=O)O)cc3)cnc2n1`, the result in assay [1], in [2], in assay [3], in assay [4], in assay [5] and in assay [6] was inactive. Besides, the outcome was “inactive” with CD38, CD38 (gene 952); “inactive” with CD40, CD40 (gene 958); “inactive” in assay [7].

`FC(F)(F)C(F)(F)C(F)(F)C(F)(F)C(F)(F)C(F)(F)CCI`: the result in assay [1], in [2], in assay [3], in [4], in assay [5] and in assay [6] was inactive. For the same compound, the outcome with CD38, CD38 (gene 952) is “inactive”; in the assay with CD40, CD40 (gene 958), “inactive”; in [7], “inactive”.

Take `CCCCCCCCCCCCCCCCCC(=O)O`: the outcome in assay [1] is “inactive”; in [2], “inactive”; in assay [3], “inactive”; in [4], “inactive”; in assay [6], “inactive”; with CD38, CD38 (gene 952), “inactive”. Besides, the outcome in assay [7] was inactive. Also, the half-maximal activity concentration (AC50) was 4.09 µM (active) in [5] and 25.8 µM (active) with CD40, CD40 (gene 958).

As to `O=C(N[C@@H](Cc1ccccc1)[C@@H](O)C(=O)N1C[C@@H](O)[C@@H](O)C1)c1cc2cc(Cl)ccc2[nH]1`, the outcome in assay [1], in assay [2], in assay [3], in [4], in [5] and in assay [6] was inactive. Besides, the outcome is “inactive” in the assay with CD38, CD38 (gene 952); “inactive” with CD40, CD40 (gene 958); “inactive” in assay [7].

For the compound `Cc1ccc(N(C)C)cc1`, the outcome in assay [1], in assay [2], in assay [3], in assay [4], in assay [5] and in assay [6] was inactive. In addition, the outcome in the assay with CD38, CD38 (gene 952) was “inactive”; with CD40, CD40 (gene 958), “inactive”; in assay [7], “inactive”.

In the case of `CCNc1cccc(C)c1`, the outcome in [1], in [2], in assay [3], in assay [4], in assay [5] and in assay [6] was inactive. Also, the outcome is “inactive” in the assay with CD38, CD38 (gene 952); “inactive” in the assay with CD40, CD40 (gene 958); “inactive” in assay [7].

Take `O=C(O)CCCCC(=O)O`: the outcome in [1], in assay [2], in assay [3], in [4], in assay [5] and in assay [6] was inactive. In addition, the outcome with CD38, CD38 (gene 952) is “inactive”; in the assay with CD40, CD40 (gene 958), “inactive”; in [7], “inactive”.

In the case of `Oc1ccc2ccccc2c1N=Nc1ccccc1`, the outcome in assay [1] was “inactive”; in assay [3] it was “inactive”; in assay [4], “inactive”; in [6], “inactive”; with CD38, CD38 (gene 952) it was “inactive”; with CD40, CD40 (gene 958), “inactive”. In assay [7], the outcome was inactive. For the same compound, the AC50 in assay [2] was 2.4 µM (active); in assay [5], 1.98 µM (active).

`CN1CCCC1=O`: the outcome in assay [1], in assay [2], in assay [3], in assay [4], in assay [5] and in assay [6] was inactive. The outcome with CD38, CD38 (gene 952) is “inactive”; in the assay with CD40, CD40 (gene 958) it was “inactive”; in [7], “inactive”.

As to `NCC1(Cc2noc(=O)[nH]2)CCCCC1`, the outcome in [1], in [2], in assay [3], in assay [4], in [5] and in assay [6] was inactive. The outcome in the assay with CD38, CD38 (gene 952) is “inactive”; with CD40, CD40 (gene 958), “inactive”; in assay [7], “inactive”.

Regarding `O=C(O)Cc1ccccc1Nc1c(Cl)cccc1Cl`, the outcome in [1] was “inactive”; in assay [4], “inactive”; in assay [6] it was “inactive”; in the assay with CD38, CD38 (gene 952), “inactive”; in the assay with CD40, CD40 (gene 958), “inactive”; in assay [7], “inactive”. Further, the AC50 was 0.291 µM (active) in [2], 16.6 µM (active) in assay [3] and 20 µM (active) in [5].

For `O=C(OCCCCCOC(=O)c1ccccc1)c1ccccc1`, the outcome in assay [1] was “inactive”; in assay [2], “inactive”; in assay [3], “inactive”; in assay [4], “inactive”; in assay [6] it was “inactive”; in the assay with CD38, CD38 (gene 952), “inactive”. For the same compound, the outcome is “inactive” in the assay with CD40, CD40 (gene 958) and “inactive” in assay [7]. Further, the concentration at half-maximal activity (AC50) in assay [5] is 12.7 µM (active).

Take `CC1=C(/C=C/C(C)=C/C=C/C(C)=C/CO)C(C)(C)CCC1`: the result in assay [1] and in assay [4] was inactive. For the same compound, the AC50 in assay [2] was 0.574 µM (active); in assay [3], 8.45 µM (active); in assay [5], 5.39 µM (active); in [6], 30.5 µM (active); with CD38, CD38 (gene 952), 32.7 µM (active); in the assay with CD40, CD40 (gene 958) it was 26.4 µM (active). Also, the AC50 in assay [7] is 20.9 µM (active).
